In PubChem BioAssay AID425 (Sanford-Burnham Center for Chemical Genomics, 2006):
Where “and” joins values, the source holds several entries; their conditions need not be identical. Equal entries are not always repeated. Among all 110,000 compounds or so, about 190 (0.17%) were called active. Cut-off read from the data, not from the text of the source: active = inhibition above about 50%; inactive = the rest. Only a selection was taken, and actives are over-represented in it overall. Entries with a potency or affinity are not part of this list. More than one record can exist for a structure, and the calls need not agree.

These compounds were tested against Dual specificity protein phosphatase 6 (Rattus norvegicus) (UniProt Q64346) (assay: inhibition of rat DUSP6 enzyme activity – biochemical, in vitro, primary screen (AID 425;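 note: plate controls were vehicle for no effect and reference inhibitor for full effect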)). Settings: recombinant MKP-3 phosphatase activity, fluorescence; at 20 µM; stronger effect = higher value.
Sequence of Dual specificity protein phosphatase 6 (Rattus norvegicus) (Q64346 whole entry, looked up): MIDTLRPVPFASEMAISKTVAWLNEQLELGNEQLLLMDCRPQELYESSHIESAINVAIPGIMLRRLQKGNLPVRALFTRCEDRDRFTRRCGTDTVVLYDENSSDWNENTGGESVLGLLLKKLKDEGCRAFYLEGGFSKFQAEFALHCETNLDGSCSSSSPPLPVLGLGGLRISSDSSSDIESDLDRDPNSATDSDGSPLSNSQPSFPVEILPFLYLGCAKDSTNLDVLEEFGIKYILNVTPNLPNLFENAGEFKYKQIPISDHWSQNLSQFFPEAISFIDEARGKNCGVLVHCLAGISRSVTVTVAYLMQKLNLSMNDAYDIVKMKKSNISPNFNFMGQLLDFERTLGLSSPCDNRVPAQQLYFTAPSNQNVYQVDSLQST

inhibition, active:
O=C(O)c1cccc2c1NC(c1ccc(Cl)cc1)C1CC=CC21 (stereo not given) 69.9%
O=C1NC(=O)/C(=C\c2cc3c(cc2[N+](=O)[O-])OCO3)S1 122%
CCOC(=O)c1c2c(n(C)c1CNC(C)C)C(=O)C(=O)c1ccc(Br)cc1-2 117%
COc1ccccc1N1C(=O)C(=Cc2cccn2C)C(=O)NC1=S 93.6%
Cc1ccc(C)n1-c1ccc(SCC(=O)O)cc1 106%
Cc1cc(N2C(=O)NC(=O)/C(=C\c3ccc([N+](=O)[O-])o3)C2=O)ccc1Br 65.5%
O=C(O)c1cccc2c1NC(c1ccc([N+](=O)[O-])cc1)C1CC=CC21 (stereo not given) 71.1%
CC(=O)N(C)C1=C(Cl)C(=O)c2ccccc2C1=O 54.9%
Cc1ccc(S(=O)(=O)NCC(C)NS(=O)(=O)c2ccc(C)cc2)cc1 (stereo not given) 69.6%
Cc1ccc(C)n1-c1ccccc1C(=O)O 72.7%
Cc1ccc(C)n1-c1ccc(Cl)c(C(=O)O)c1 71.5%
COc1cc(/C=C2/SC(=S)NC2=O)c([N+](=O)[O-])cc1OC 50.1%
CCOc1cccc(=[O+]CC)c2c(C)oc(C)c12 96.5%
Cc1ccc(-n2[nH]c(=O)c(/C=c3/c(C)c(C#N)c4nc5ccccc5n4c3=O)c2O)cc1C 66.8%
Cc1ccc(C)n1-c1ccc(O)c(C(=O)O)c1 100%
O=C1NC(=S)N/C1=C/c1cc2c(cc1[N+](=O)[O-])OCO2 64.9%

inhibition, 29.8% (inactive) and 64.8% (active):
Nc1ccc(S(=O)(=O)O)c2cccc(O)c12

inhibition, inactive:
CCn1cc(C(=O)NC2CCCCCC2)c(=O)c2cc(S(=O)(=O)N3CCCCC3)ccc21 3.2%
O=C1NC(=O)/C(=C\c2cc3c(cc2Br)OCO3)S1 1.1%
C=CCN1C(=O)/C(=C/c2ccc(Cl)cc2)C(=O)NC1=S 1.8%
Cc1cc(/C=C2\C(=O)NC(=S)N(c3cccc(Cl)c3)C2=O)c(C)n1C -0.4%
O=C1c2ccccc2C(=O)N1/N=C/c1ccc(Cl)c([N+](=O)[O-])c1 -2.1%
CCOC(=O)C(C(=O)OCC)c1cc(Br)c2noc3c2c1C(=O)c1ccccc1-3 23.6%
O=C1C=CC(=NS(=O)(=O)c2ccc(Cl)c([N+](=O)[O-])c2)C=C1 10.8%
CC(=O)/C(C1=C(C(C)(C)C)C(=O)C(=O)C(C(C)(C)C)=C1)=C(/C)O 6.5%
Cc1ccc(S(=O)(=O)N2CCN(Cc3ccccc3[N+](=O)[O-])CC2)cc1 3.5%
Cc1ccc(-c2ccc(C=C3C(=O)N(C)C(=O)N(C)C3=O)o2)cc1[N+](=O)[O-] -5.2%
O=C(O)C1Nc2c(C(=O)N3CCOCC3)cccc2C2C=CCC12 (stereo not given) 0.2%
CCN(CC)c1ccc(/C=C2/SC(=O)N(CNc3ccc(OC)c(Cl)c3)C2=O)cc1 2.6%
CN(C)CCCNC(=O)c1ccc(CN(c2ccccc2)S(C)(=O)=O)cc1 -6.3%
C=CCn1c(SCC(=O)NCc2cccs2)nnc1C1CCCCC1 -0.2%
COc1cc(C(=O)N2CCN(C3C4CC5CC(C4)CC3C5)CC2)cc(OC)c1OC (stereo not given) 3.7%
CCOc1cc(C(=O)Nc2ccc(Br)cc2F)cc(OCC)c1OCC 5.8%
CCOC(=O)CNC(=O)CSc1nnc(Cn2cnc3ccccc32)n1C -4.9%
COc1ccc(/C=C2/SC(=O)N(CC(=O)Nc3ccc(C)c(C)c3)C2=O)cc1OC 3.6%
O=C(COc1ccc(Cl)cc1)Nc1ncccn1 -2.2%
O=C1C(=Cc2ccc(I)o2)C(=O)c2ccccc21 15.6%
COc1ccc(NC(=O)C2CCC(C)(C(=O)O)C2(C)C)cc1 (stereo not given) -6.7%
CCC(=O)Nc1c(C#N)c2nc3ccccc3nc2n1-c1ccc(C)cc1 1.4%
CN(C)c1ccc(C(C2=C(O)CC(C)(C)CC2=O)C2=C(O)CC(C)(C)CC2=O)cc1 3.2%
Cc1c(Cl)cccc1N=C1NC(=O)/C(=C/c2ccc(OC(C)C)cc2)S1 3.5%
O=C(Cn1c(NCCCO)nc2ccccc21)c1ccco1 -11.1%
COc1ccc(/C=N/NC(=O)COc2ccc3c(C)cc(=O)oc3c2)cc1 -1.4%
Cc1ccccc1N(CC(=O)N1CCc2ccccc2C1)S(C)(=O)=O 2.4%
NC(=O)c1ccccc1NC(=O)c1ccc(Cl)cc1[N+](=O)[O-] -1.7%
Cc1ccc(-c2ccc(C=C3C(=O)NC(=O)NC3=O)o2)c(Br)c1 26.6%
Cc1c(NS(=O)(=O)c2ccc3c(c2)CCN3C(=O)C2CC2)c(=O)n(-c2ccccc2)n1C -3.7%
N#Cc1c(N)nc2c(c1-c1ccc3c(c1)OCO3)CCCCC2 -0.9%
COC(=O)C(C(=O)OC)C1=C/C(=N/S(=O)(=O)c2ccc(C)cc2)c2ccccc2C1=O 1.7%
Cc1ccc(C)c(Nc2nc3c(s2)CCCC3)c1 -4%
Cc1c(O)ccc2c1oc(=O)c1ccccc12 1.2%
CCn1cc(C(C)NC(=O)COc2ccc(Cl)cc2C)c(C)n1 (stereo not given) -4%
O=C1CC(Nc2ccccc2)C(=O)N1Cc1ccccc1 (stereo not given) 1.4%
O=C1NN(c2ccccc2)C(=O)/C1=C/c1ccc(-c2ccc(F)cc2)o1 -3.3%
O=C(Nc1ccc(Cl)c(-c2nc3ccccc3[nH]2)c1)c1cc2ccccc2o1 5%
O=C(O)/C=C/C(=O)Nc1ccc(NC(=O)c2ccccc2)c(Cl)c1 1.5%
CC1CCN(CCCNC(=O)c2cn(C)c3ccc(S(=O)(=O)N4CCCC4)cc3c2=O)CC1 -3%
Cc1ccc(C(=O)Nc2ccc(N3CCOCC3)c(Cl)c2)cc1C 5.9%
O=C1C2=C(C(c3ccccc3)=NCCN2)C(c2ccc(O)cc2)N1c1ccccc1 (stereo not given) 0.2%
O=S(=O)(O)c1cccc2c(N=Cc3cc(Cl)cc(Cl)c3O)cccc12 0.7%
O=C(CNc1cccc2ccccc12)N/N=C/c1cn(Cc2ccccc2)c2ccccc12 4.7%
Cc1ccn2c(-c3csc(Nc4cccc(O)c4)n3)c(C)nc2c1 2.7%
COc1ccccc1CNC(=O)C(NC(=O)C1CCCCC1)C(C)C (stereo not given) -3.5%
COc1ccc(C2=NN(CN3C(=O)C(=O)c4ccccc43)C(c3ccccc3)C2)cc1 (stereo not given) 1.1%
O=C(O)CC(NC(=O)C(c1ccccc1)c1ccccc1)c1ccco1 (stereo not given) -9.2%
COc1cc(/C=C2/SC(=S)N(CC(=O)Nc3cccc(C(=O)O)c3)C2=O)cc(OC)c1OC 1.9%
Cc1cc2nc(-c3cccc(NC(=O)c4ccc(Br)o4)c3)oc2cc1C 3.2%
O=C1NC(=O)N(c2ccccc2)C(=O)/C1=C\c1ccc(Br)o1 8.3%
Cc1ccc(C)n1-c1ccc(CC(=O)O)cc1 25.5%
COc1cc2c(=O)n(Cc3ccccc3)c(=O)n(CC(=O)C(C)(C)C)c2cc1OC 4%
CCOc1ccc(NC(=O)c2cccc(F)c2)cc1 4.1%
CCc1c(C)c2ccc(OCC(C)=O)c(C)c2oc1=O 5.8%
O=C(O)c1cccc(N2C(=O)c3ccc(Br)cc3C2=O)c1 0.9%
O=[N+]([O-])c1cccc2c1NC(c1ccccc1F)C1CC=CC21 (stereo not given) 2.2%
Cc1cc(-c2ccccc2)nc2cc(C(=O)Nc3ccc(Cl)cc3)nn12 3.4%
CCOc1ccc(N2C(=O)/C(=C/c3ccc(N(CC)CC)o3)C(=O)NC2=S)cc1 -0.2%
CCCCCCCCNC(=O)CCC(=O)O -1.5%
COc1ccc(CN2C(=O)C(O)(CC(=O)c3c(C)n[nH]c3C)c3ccccc32)cc1OC (stereo not given) -1.9%
COc1ccc(/C=C2/C(=N)N3N=C(C(C)C)SC3=NC2=O)cc1OC 0%
COc1cccc(-c2cc(C(=O)Nc3c(C)nn(Cc4ccccc4)c3C)no2)c1 0.1%
Cc1ccc(-c2ccccc2)n1-c1ccc(O)c(C(=O)O)c1 42.1%
CN1CCN(/N=C/c2ccc([N+](=O)[O-])s2)CC1 2.9%
COc1ccc(C(=O)/C=C/c2c(Cl)cccc2Cl)cc1 10.2%
Cc1c(CCC(=O)O)c(=O)oc2cc3occ(-c4ccc(F)cc4)c3cc12 8.5%
CC(c1nc2ccccc2n1C)C(O)c1ccccc1 (stereo not given) -0.3%
O=C(Cn1c(O)c(N=NC(=O)c2ccc([N+](=O)[O-])cc2)c2ccccc21)Nc1ccccc1 0.9%
CCC(C)(C)NC(=O)C1CCN(c2nc(C)cc(C)n2)CC1 -18.2%
O=C(Nc1cccc2c1CCCC2)c1ccco1 -7%
Cn1cnnc1Sc1nc2c(c(=O)n(C)c(=O)n2C)n1C -3.7%
CCN1CCN(CCCNC(=O)Cn2cc3c(n2)CCCC3)CC1 -12%
CCNc1nc(NS(=O)(=O)c2ccc(C)cc2)nc(SC)n1 0.7%
COc1ccc(C2C(C(C)=O)=C(O)C(=O)N2c2nc3ccccc3s2)c(OC)c1 (stereo not given) -1.5%
O=C(NCC1CCCO1)c1cc2nc(-c3ccc(F)cc3)cc(C(F)(F)F)n2n1 (stereo not given) 2.8%
Cc1ccccc1NC(=O)C(C)NC(=O)C12CC3CC(CC(C3)C1)C2 (stereo not given) 1.2%
c1ccc(-c2nnc(-c3ccccn3)nc2-c2ccccc2)cc1 -0.7%
